Data on 10 compounds can be found in PubChem BioAssay (NCATS).

The nature of assay [1]: Quantitative High-Throughput drug screen in 47 multiple myeloma cell lines against the NCATS MIPE library collection: OCIMY1_PLB cell viability assay (AID 1918979). Further: nearly all actives have a fitted effect of over 35% in size. Further: potency means the concentration at half of the fitted maximal effect. The settings on record: OCI-MY1 myeloma viability, CellTiter-Glo ATP, 48 h; series mostly up to 45.8 µM. The procedure, abridged: (§1)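 ATP-based luminescence (CellTiter-Glo, 5 min RT incubation) quantified surviving cells following two days' treatment with MIPE 4.0 agents at 37 °C, 5% CO2.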
(In general: Cellular ATP, detected with luciferase, serves as a proxy for viable cell number.)

Assay [2] can be described thus: Quantitative High-Throughput drug screen in 47 multiple myeloma cell lines against the NCATS MIPE library collection: MM1S_ATCC cell viability assay (AID 1918980). Further: nearly all actives have a fitted effect of over 45% in size. Further: potency means the concentration at half of the fitted maximal effect. The settings on record: MM1S myeloma viability, CellTiter-Glo ATP luminescence, 48 h; series mostly up to 45.8 µM. The procedure, abridged: as §1
Assay [3] can be described thus: Quantitative High-Throughput drug screen in 47 multiple myeloma cell lines against the NCATS MIPE library collection: OPM1_PLB cell viability assay (AID 1918989). Further: nearly all actives have a fitted effect of over 40% in size. Further: potency means the concentration at half of the fitted maximal effect. The settings on record: CellTiter-Glo, 48 h; series mostly up to 45.8 µM. An outline of the steps:
as §1

The nature of assay [4]: Quantitative High-Throughput drug screen in 47 multiple myeloma cell lines against the NCATS MIPE library collection: KMS28PE_JCRB cell viability assay (AID 1918983). Further: nearly all actives have a fitted effect of over 35% in size. Further: potency means the concentration at half of the fitted maximal effect. The settings on record: KMS28PE multiple myeloma viability, CellTiter-Glo ATP, 48 h; series mostly up to 45.8 µM. An outline of the steps:
as §1

A short description of assay [5]: Quantitative High-Throughput drug screen in 47 multiple myeloma cell lines against the NCATS MIPE library collection: L363_DSMZ cell viability assay (AID 1918984). Further: nearly all actives have a fitted effect of over 40% in size. Further: potency means the concentration at half of the fitted maximal effect. The settings on record: L363 myeloma viability, CellTiter-Glo ATP luminescence, 48 h; series mostly up to 45.8 µM. The procedure, abridged:
as §1

The nature of assay [6]: Quantitative High-Throughput drug screen in 47 multiple myeloma cell lines against the NCATS MIPE library collection: KMS34_JCRB cell viability assay (AID 1918985). Further: nearly all actives have a fitted effect of over 40% in size. Further: potency means the concentration at half of the fitted maximal effect. The settings on record: KMS34 myeloma viability, CellTiter-Glo ATP luminescence, 48 h; series mostly up to 45.8 µM. The procedure, abridged:
as §1

Assay [7] is described as follows: Quantitative High-Throughput drug screen in 47 multiple myeloma cell lines against the NCATS MIPE library collection: LP1_DSMZ cell viability assay (AID 1918982). Further: nearly all actives have a fitted effect of over 35% in size. The settings on record: LP1 myeloma viability, CellTiter-Glo ATP luminescence, 48 h; series mostly up to 45.8 µM. The procedure, abridged: as §1
Assay [8] in a line: Quantitative High-Throughput drug screen in 47 multiple myeloma cell lines against the NCATS MIPE library collection: MM1R_ATCC cell viability assay (AID 1918981). Further: nearly all actives have a fitted effect of over 35% in size. Further: potency means the concentration at half of the fitted maximal effect. The settings on record: MM1R multiple myeloma cells, CellTiter-Glo viability, 48 h; series mostly up to 45.8 µM. An outline of the steps: as §1
Assay [9] is described as follows: Quantitative High-Throughput drug screen in 47 multiple myeloma cell lines against the NCATS MIPE library collection: OCIMY7_PLB cell viability assay (AID 1918987). Further: nearly all actives have a fitted effect of over 65% in size. The settings on record: OCI-MY7 myeloma viability, CellTiter-Glo ATP, 48 h; series mostly up to 45.8 µM. An outline of the steps:
as §1

The structures appear in SMILES notation. Records with an inconclusive call do not appear. Calls of active or inactive are those of the source. The call rests on the fitted dose curve; in most records, active means well fitted cell-killing curve with a large enough effect; inconclusive means small, poorly fitted or top-dose-only effect, or effect the other way; inactive means no such curve, though single readings can be large or run the other way.

For the compound `CN1CCN2c3ccccc3Cc3ccccc3C2C1` (centres undefined), the values for the Potency in assay [1], in assay [2] and in assay [3] were 16.6 µM (active), 13.2 µM (active) and 16.6 µM (active), respectively.
For the compound `CN(C)CCC=C1c2ccccc2C=Cc2ccccc21`, the Potency result in [1], in assay [5] and in [6] was “inactive” in each case. The Potency in [4] is 16.6 µM (active); in assay [3], 18.7 µM (active).
Consider `CCOC(=O)C(C)(C)Oc1ccc(Cl)cc1`, for which the Potency entry in [1], in assay [4] and in assay [3] was “inactive” in each case.
As to `CN1C(C(=O)Nc2ccccn2)=C(O)c2ccccc2S1(=O)=O`, the Potency entry in assay [1], in assay [4], in [5] and in assay [6] was “inactive” each time.
For `Nc1c2c(nc3ccccc13)CCCC2`, the Potency result in [1], in assay [7] and in assay [3] was “inactive” throughout. In addition, the Potency was 11.8 µM (active) in assay [2] and 14.8 µM (active) in assay [4].
Take `CC[N+](CC)(CC)CCOc1cccc(OCC[N+](CC)(CC)CC)c1OCC[N+](CC)(CC)CC`: the Potency result in assay [1], in assay [2], in assay [8], in assay [7], in assay [6] and in [9] was “inactive” in each case.
Regarding `CC#C[C@]1(O)CC[C@H]2[C@@H]3CCC4=CC(=O)CCC4=C3[C@@H](c3ccc(N(C)C)cc3)C[C@@]21C`, the Potency was 3.72 µM (active) in assay [1]; 0.187 µM (active) in assay [2]; 1.32 µM (active) in [4]; 2.64 µM (active) in assay [5]; 1.32 µM (active) in [6].
`CN(Cc1cnc2nc(N)nc(N)c2n1)c1ccc(C(=O)N[C@@H](CCC(=O)O)C(=O)O)cc1`: the Potency in assay [1] is 4.18 µM (active); in assay [2], 0.0187 µM (active); in assay [8], 935 nM (active); in assay [4], 16.6 µM (active); in [6], 0.0935 µM (active).
In the case of `Cn1c(=O)c2c(ncn2C)n(C)c1=O`, the Potency entry in assay [1], in [2], in assay [5] and in assay [6] was “inactive” each time.
As for `CC1COc2c(N3CCN(C)CC3)c(F)cc3c(=O)c(C(=O)O)cn1c23` (centres undefined), the Potency result in [1], in [6], in assay [9] and in [3] was “inactive” each time.
